From PubChem BioAssay AID738 (SRMLSC, 2007)
Out of some 98,000 compounds screened, about 4,900 (5%) were called active. Cut-off read from the data, not from the text of the source: active = inhibition above about 30%; inactive = the rest. This excerpt belongs to a sample that is enriched for actives.

Experiment: growth inhibition of yeast control strain, primary screen, counter-screen for post-Golgi transport modulator project (AID 738)
Settings: efflux-deficient yeast background strain, growth absorbance A615, 16 h; at 10 µM; stronger effect = higher value
In the case of `Cc1nn(CC(=O)Nc2nc3ccccc3s2)c(C)c1[N+](=O)[O-]`, the inhibition is reported as -2.54% (inactive).
In the case of `c1ccc(-c2cn3c(n2)CCc2ccc4cccnc4c2-3)cc1`, the inhibition is reported as 42.3% (active).
For `CCOC(=O)Cc1csc(NC(NC(=O)OCC)(C(F)(F)F)C(F)(F)F)n1`, the inhibition was -12.3% (inactive).
In the case of `COc1cccc(NC(=O)Cc2ccc(C)cc2)c1`, the inhibition is reported as 2.33% (inactive).
In the case of `Cc1cc(C(=O)OCC(=O)Nc2ccc(F)c(F)c2)c(C)o1`, the inhibition is reported as 8.41% (inactive).
For `CC1(C)CC(=O)C(C=NCCN2CCN(C(=S)Nc3cccc(Cl)c3)CC2)=C(O)C1`, the inhibition was 1.4% (inactive).
In the case of `O=C1Cc2ccccc2Sc2ccc(Cl)cc21`, the inhibition is reported as 7.76% (inactive).
In the case of `CCOc1c2ccc(C(=O)NCc3ccc(OC(F)(F)F)cc3)cc2nn1C`, the inhibition is reported as -2.75% (inactive).
For `CC(C)C(c1nnnn1C1CCCC1)N1CCN(c2ccccc2F)CC1` (stereo not drawn), the inhibition was 42.7% (active).
With `CC(CN1CCOCC1)c1ccccc1` (stereo not drawn) the inhibition was 5.77% (inactive).
For `COCc1cc(C)nc2sc3c(=O)n(-c4cccc5ccccc45)nnc3c12`, the inhibition was 21.1% (inactive).
In the case of `OC(COc1ccc2ccccc2c1)CN1CCOCC1` (stereo not drawn), the inhibition is reported as 15.5% (inactive).
In the case of `COc1ccc(N2CCN(C(c3cc4ccc(C)cc4[nH]c3=O)c3nnnn3C3CCCC3)CC2)cc1` (stereo not drawn), the inhibition is reported as -0.59% (inactive).
For `Cn1c(C(=O)NCCCN2CCN(c3cccc(Cl)c3)CC2)cc2c(=O)n(C)c3ccccc3c21`, the inhibition was 95.8% (active).
In the case of `CC(C)c1ccc(Nc2ncccc2C#N)cc1`, the inhibition is reported as 7.46% (inactive).
For `Cc1ccc(S(=O)(=O)N(C)CC(=O)N2CCc3ccccc32)cc1`, the inhibition was 2.58% (inactive).
For `O=C(NC1CCCCC1)C1CCCN(S(=O)(=O)c2cccs2)C1` (stereo not drawn), the inhibition was -12.5% (inactive).
For `COc1ccc(OCC(=O)NCCc2ccc(S(N)(=O)=O)cc2)cc1`, the inhibition was -0.6% (inactive).
In the case of `COc1ccc(COC(=O)c2n[nH]c3ccccc23)cc1F`, the inhibition is reported as 37.5% (active).
For `COc1ccc(NC(=O)ON=C2c3ccccc3-c3ccccc32)cc1`, the inhibition was 3.19% (inactive).
In the case of `CCCSc1nsc(N)n1`, the inhibition is reported as 3.53% (inactive).
For `CCOc1cccc(SCc2noc(C(=O)NC(C)C)c2C(=O)O)c1`, the inhibition was -0.31% (inactive).
For `COC(=O)Cc1cc(=O)n(-c2nc3ccccc3s2)[nH]1`, the inhibition was 11.8% (inactive).
For `Cn1nc(-c2ccc(Cl)cc2)c2cc(C(=O)NCc3ccco3)sc21`, the inhibition was 34.4% (active).
With `Cc1occc1C(=O)NNC(=S)NCC(C)C` the inhibition was 3.2% (inactive).
For `Cc1nn(C)c(Oc2ccccc2)c1CCNS(=O)(=O)c1ccc(F)cc1`, the inhibition was -2.45% (inactive).
With `N#Cc1c(C(F)(F)F)cc(-c2ccccc2)nc1SCC(=O)N1CCOCC1` the inhibition was -3.4% (inactive).
In the case of `CN1CCN(S(=O)(=O)c2ccc(N3CCN(S(=O)(=O)c4cccs4)CC3)nc2)CC1`, the inhibition is reported as 4.14% (inactive).
For `CC(=O)c1c(C)[nH]c(C(=O)NCc2ccc(C)cc2)c1C`, the inhibition was 5.25% (inactive).
With `Cc1ccc(SCC(=O)c2sc(-c3ccccc3)nc2C)cc1` the inhibition was -6.19% (inactive).
In the case of `COCCCNC(NC(=O)c1ccc(C)cc1)C(Cl)(Cl)Cl` (stereo not drawn), the inhibition is reported as -2.93% (inactive).
For `Cc1ccc(-c2noc(CSc3nnnn3-c3ccccc3)n2)cc1`, the inhibition was 48.9% (active).
In the case of `COC(=O)c1ccccc1OCC(=O)N1CCN(c2ccc(Cl)cc2)CC1`, the inhibition is reported as 13.6% (inactive).
For `O=C(CCc1ccc(S(=O)(=O)NC2CCCCC2)cc1)NCc1ccccc1`, the inhibition was 1.21% (inactive).
With `Fc1ccccc1/C=C1\CCCC2=C1Nc1ncnn1C2c1ccccc1F` (stereo not drawn) the inhibition was 35.8% (active).
In the case of `O=C(c1cc(-c2cccc(O)c2)on1)N1CCc2ccccc2C1`, the inhibition is reported as 41% (active).
In the case of `Cc1ccc(-c2noc(CSc3nnc(-c4cccs4)n3C)n2)cc1`, the inhibition is reported as 5.22% (inactive).
With `CC(C)NC(=O)c1ccccc1S(=O)c1ccccc1C#N` (stereo not drawn) the inhibition was -5.45% (inactive).
For `COCCNC(=O)c1onc(CSc2cccc(C)c2)c1C(=O)O`, the inhibition was -8.59% (inactive).
For `O=c1c2ccccc2nc2n1C(CSCc1ccccc1)CS2` (stereo not drawn), the inhibition was 3.79% (inactive).
With `O=C(COc1ccccc1)Nc1nonc1NC(=O)COc1ccccc1` the inhibition was 14.2% (inactive).
With `CCN(CC)CCN1C(=O)C(=O)/C(=C(/O)c2cnn(-c3ccccc3)c2C)C1c1cccs1` (stereo not drawn) the inhibition was 10.5% (inactive).
With `Cc1ccc(C(=O)c2c(NC(=O)c3ccncc3)sc3c2CCCC3)cc1` the inhibition was 65.8% (active).
With `S=c1[nH]nc(-c2ccco2)n1/N=C/c1ccc(Br)s1` the inhibition was 32.1% (active).
With `CCCCN=C1N/C(=C\c2ccco2)C(=O)N1c1ccccc1` the inhibition was 13.4% (inactive).
For `Cc1nn(-c2ncc(C(F)(F)F)cc2Cl)c(=O)n1-c1ccccc1`, the inhibition was 10.2% (inactive).
For `CCCCOC(=O)c1ccc(N2C(=O)CC(N3CCN(C/C=C/c4ccccc4)CC3)C2=O)cc1` (stereo not drawn), the inhibition was 30.1% (active).
With `CC(=O)OCc1cc2cc(C)ccc2[nH]c1=O` the inhibition was -5.13% (inactive).
In the case of `Cc1ccc(C(=O)N2CCCCCC2)cc1Br`, the inhibition is reported as 16.6% (inactive).
For `O=C(Cn1cc2c(n1)CCCCC2)NCCN1CCOCC1`, the inhibition was -2.81% (inactive).
With `Cc1cc([N+](=O)[O-])c(N2CCC[C@@H]2C(=O)O)c([N+](=O)[O-])c1` the inhibition was 18.4% (inactive).
In the case of `COc1ccc(OCC(=O)NN2Cc3ccccc3C2=N)cc1`, the inhibition is reported as 30.9% (active).
With `N/C(Cc1ccc([N+](=O)[O-])cc1)=N\OC(=O)COc1ccc2ccccc2c1` the inhibition was 18.8% (inactive).
For `CCCc1nc2ccccc2c(C(=O)OCc2nnc(-c3cc(OC)c(OC)c(OC)c3)o2)c1CC`, the inhibition was 3.36% (inactive).
For `N#Cc1ccc(-c2ccc(F)cc2)nc1Sc1ccccc1`, the inhibition was 8.35% (inactive).
In the case of `CCCCC(=O)Nc1ccc2c(c1)OCCO2`, the inhibition is reported as -0.45% (inactive).
With `O=C(Nc1nnc(SCc2ccc(Cl)cc2Cl)s1)C1COc2ccccc2O1` (stereo not drawn) the inhibition was 5% (inactive).
With `COc1cc(OC)c(C(=O)Nc2ccc(N(C)C)cc2)cc1OC` the inhibition was 27.7% (inactive).
With `CCn1c(C)nc2c1C(=O)c1ccccc1C2=O` the inhibition was 4.03% (inactive).
With `CCOc1c(Cl)cc(/C=N/O)cc1OC` the inhibition was -0.28% (inactive).
With `COc1ccc(-c2cc(C(F)(F)F)nc(S(C)(=O)=O)n2)cc1OC` the inhibition was 87.3% (active).
With `CCOc1cc(CNCCN(C)C)c(Cl)cc1OCC(=O)NCCc1ccccc1` the inhibition was 7.63% (inactive).
With `O=C(Nc1cc(-c2nn(CC(=O)N3CCCCC3)c(=O)c3ccccc23)ccc1N1CCOCC1)c1ccc(Cl)cc1` the inhibition was 0.85% (inactive).
For `Cc1cccc2cc(CN(Cc3ccc4c(c3)OCO4)Cc3nnnn3C3CCCC3)c(=O)[nH]c12`, the inhibition was 20.4% (inactive).
In the case of `CCOC(=O)Cc1csc(NC(=O)C(C)(C)C)n1`, the inhibition is reported as 50.5% (active).
For `CN(CC(=O)Nc1cccc2c1CCCC2)S(=O)(=O)c1ccc(Cl)cc1`, the inhibition was -4.31% (inactive).
For `Cc1ccc(C(=O)N2CCCC2)c(F)c1F`, the inhibition was -0.75% (inactive).
For `O=C(c1cccs1)N1CCCC(c2nc(-c3ccc(F)cc3)no2)C1` (stereo not drawn), the inhibition was 43.9% (active).
In the case of `CCOC(=O)C1=C(C)Nc2sc(C(=O)c3ccc(Br)cc3)c(N)c2C1c1ccc(C(=O)OC)cc1` (stereo not drawn), the inhibition is reported as 9.7% (inactive).
With `CS(=O)(=O)NCc1ccc(C(=O)NCc2ccccc2)cc1` the inhibition was 8.59% (inactive).
For `N#C/C(=C(/O)Cc1cccc2ccccc12)c1nc2ccccc2s1`, the inhibition was 0.29% (inactive).
With `C=CCn1c(N)c(C(=O)OCC(C)C)c2nc3ccccc3nc21` the inhibition was 9.88% (inactive).
In the case of `CC(=O)c1nn(-c2cccc(Br)c2)cc1C(=O)c1cccc2ccccc12`, the inhibition is reported as 8.1% (inactive).
In the case of `CCN(CC)C(=O)CSc1nnc(-c2cccc(OC)c2)o1`, the inhibition is reported as 2.38% (inactive).
For `CC12c3ccccc3C(c3ccccc31)C1C(=O)N(Cc3cccnc3)C(=O)C12` (stereo not drawn), the inhibition was 4.53% (inactive).
With `O=C(NCc1cccnc1)c1ccc(CS(=O)(=O)c2ccc(Br)cc2)o1` the inhibition was -2.42% (inactive).
In the case of `COc1ccc(N(CC(=O)N/N=C/c2cccc3c2OCCO3)S(=O)(=O)c2ccc(NC(C)=O)cc2)cc1`, the inhibition is reported as 0.15% (inactive).
With `Nc1c(-c2ccc(F)cc2)cnc2ncnn12` the inhibition was 1.38% (inactive).
With `O=C(CSc1nnc(-c2cccs2)n1Cc1ccccc1)N1CCc2ccccc2C1` the inhibition was 40.2% (active).
With `CC1C/C(=N/NC(=O)c2cccs2)CC(C)(C)C1` (stereo not drawn) the inhibition was 9.76% (inactive).
In the case of `Cc1nc(SCC(=O)N2CCc3ccccc3C2)c2c(C)c(C)sc2n1`, the inhibition is reported as 49.5% (active).
In the case of `COC(=O)Cc1cc(=O)oc2c(C)c(O)ccc12`, the inhibition is reported as 7.59% (inactive).
In the case of `O=C(c1cc(-c2ccccc2O)on1)N1CCCC1`, the inhibition is reported as 12% (inactive).
For `Cn1c2c(c(=O)n(C)c1=O)[C@@H]1c3c(ccc4ccccc34)OC[C@@H]1CO2`, the inhibition was 3.76% (inactive).
With `c1ccc(Nc2nc(-c3ccncc3)cs2)nc1` the inhibition was 4.87% (inactive).
In the case of `CC(=O)Nc1ccccc1C(=O)C(=O)Nc1ccc(F)cc1`, the inhibition is reported as 4.22% (inactive).
In the case of `CN1CCN(c2ccc(NC(=O)COc3ccc(Cl)cc3Cl)cc2)CC1`, the inhibition is reported as 5.47% (inactive).
For `CCC(C)(C)n1nnnc1C(c1cccs1)N1CCN(c2nc3ccccc3s2)CC1` (stereo not drawn), the inhibition was 34.9% (active).
In the case of `CC(=O)c1cnc(SCCN2C(=O)c3ccccc3C2=O)nc1C`, the inhibition is reported as -2.62% (inactive).
For `CC1CC(C)CN(C/C=C/c2ccccc2[N+](=O)[O-])C1` (stereo not drawn), the inhibition was 7.64% (inactive).
For `COc1ccc2[nH]cc(/C=C(/C#N)S(=O)(=O)c3ccccc3)c2c1`, the inhibition was 36.8% (active).
In the case of `O=c1[nH]n(-c2cccc(Cl)c2)c2ncccc12`, the inhibition is reported as 16.8% (inactive).
With `O=C(Nc1ccccc1)c1ccc2nsnc2c1` the inhibition was 12.1% (inactive).
For `CN(C)/C=C/C(=O)c1ccccc1F`, the inhibition was 36.4% (active).
For `CCC(C)(C)n1nnnc1C(c1ccccc1OC)N1CCSCC1` (stereo not drawn), the inhibition was 17.9% (inactive).
In the case of `O=C(COc1ccc(Cl)cc1)N1CCN(c2cccc(C(F)(F)F)c2)CC1`, the inhibition is reported as 27.6% (inactive).
In the case of `CCC(C)NC(=O)c1c(N)n(/N=C/c2cccs2)c2nc3ccccc3nc12` (stereo not drawn), the inhibition is reported as -2.86% (inactive).
With `Cc1cc(C)nc(NC(=O)Nc2ccccc2C(F)(F)F)n1` the inhibition was 34.3% (active).
